Legend:
Assay in all cases: DAPPL (digital affinity profiling via proximity ligation, sequencing); 10 mM Tris-HCl pH 7.5, 50 mM NaCl, 1 mM DTT, 4% glycerol, room temperature, 30 min; GST-TFs on glutathione beads, 16-mer random dsDNA library, 0.1% formaldehyde crosslink after washing; high values mean tight binding
FEV = molecular target: T1, FEV (Homo sapiens, UniProt Q99581 1-238); details: protein: recombinant; tags: N-terminal GST; dsDNA, one strand shown
T1 sequence: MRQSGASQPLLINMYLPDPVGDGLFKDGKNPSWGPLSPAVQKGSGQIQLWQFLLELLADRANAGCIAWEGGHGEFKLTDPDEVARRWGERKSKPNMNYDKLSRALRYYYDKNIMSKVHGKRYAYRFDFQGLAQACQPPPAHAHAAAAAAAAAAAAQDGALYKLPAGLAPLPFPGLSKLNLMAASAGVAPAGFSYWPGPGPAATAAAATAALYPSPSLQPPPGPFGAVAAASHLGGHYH
How it was run: (§1)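 Sequencing on an Illumina NextSeq500 followed washing, crosslinking with 0.1% formaldehyde, proximity ligation (BsaI/T4 ligase, 1 h, 37 °C) and PCR amplification of pools that had been incubated for 30 min at room temperature with 200 nmole of a random double-stranded 16-mer DNA library in Tris/NaCl/DTT/glycerol buffer. Each pool held DNA-barcoded human transcription factors, expressed in yeast as GST fusions and captured on glutathione beads, plus a tag-only sample. Binding signal is a hexamer's read frequency for a factor divided by its frequency in the tag-only sample.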

ETV5 = ETV5 (Homo sapiens, UniProt P41161 1-510); details: protein: recombinant; tags: N-terminal GST; dsDNA, one strand shown
ETV5, sequence (P41161 whole entry): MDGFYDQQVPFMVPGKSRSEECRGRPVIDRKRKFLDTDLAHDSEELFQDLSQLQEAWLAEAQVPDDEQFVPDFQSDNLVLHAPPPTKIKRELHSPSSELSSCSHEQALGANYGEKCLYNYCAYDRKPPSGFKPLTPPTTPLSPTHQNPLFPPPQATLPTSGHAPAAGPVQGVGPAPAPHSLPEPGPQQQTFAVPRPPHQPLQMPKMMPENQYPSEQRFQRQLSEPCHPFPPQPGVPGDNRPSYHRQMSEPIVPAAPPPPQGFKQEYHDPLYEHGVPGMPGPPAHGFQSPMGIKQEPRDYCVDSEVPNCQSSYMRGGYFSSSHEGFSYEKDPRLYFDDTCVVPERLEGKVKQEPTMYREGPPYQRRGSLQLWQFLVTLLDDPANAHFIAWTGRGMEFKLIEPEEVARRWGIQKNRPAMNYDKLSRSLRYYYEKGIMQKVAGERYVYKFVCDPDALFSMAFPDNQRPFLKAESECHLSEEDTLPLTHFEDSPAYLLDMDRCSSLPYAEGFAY
How it was run: as §1

HSF1 = HSF1 (Homo sapiens, UniProt Q00613 1-529); details: protein: recombinant; tags: N-terminal GST; chain copies: 3; dsDNA, one strand shown
HSF1, sequence (Q00613 whole entry): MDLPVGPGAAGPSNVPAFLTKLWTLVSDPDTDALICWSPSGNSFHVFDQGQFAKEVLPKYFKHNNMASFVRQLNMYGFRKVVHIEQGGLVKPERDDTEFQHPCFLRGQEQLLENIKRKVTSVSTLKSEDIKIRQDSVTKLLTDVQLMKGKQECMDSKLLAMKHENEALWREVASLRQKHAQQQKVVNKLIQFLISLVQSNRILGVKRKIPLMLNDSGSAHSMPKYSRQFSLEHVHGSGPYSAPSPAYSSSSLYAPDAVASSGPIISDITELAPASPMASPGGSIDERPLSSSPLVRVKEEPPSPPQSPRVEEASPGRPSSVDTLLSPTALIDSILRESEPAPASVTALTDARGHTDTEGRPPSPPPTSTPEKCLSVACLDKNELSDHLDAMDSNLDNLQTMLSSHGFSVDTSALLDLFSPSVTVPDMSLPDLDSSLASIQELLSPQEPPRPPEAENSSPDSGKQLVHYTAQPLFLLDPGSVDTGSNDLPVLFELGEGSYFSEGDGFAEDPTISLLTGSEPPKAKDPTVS
How it was run: as §1

SPIC = molecular target: T2, SPIC (Homo sapiens, UniProt Q8N5J4 1-248); details: protein: recombinant; tags: N-terminal GST; dsDNA, one strand shown
T2 sequence: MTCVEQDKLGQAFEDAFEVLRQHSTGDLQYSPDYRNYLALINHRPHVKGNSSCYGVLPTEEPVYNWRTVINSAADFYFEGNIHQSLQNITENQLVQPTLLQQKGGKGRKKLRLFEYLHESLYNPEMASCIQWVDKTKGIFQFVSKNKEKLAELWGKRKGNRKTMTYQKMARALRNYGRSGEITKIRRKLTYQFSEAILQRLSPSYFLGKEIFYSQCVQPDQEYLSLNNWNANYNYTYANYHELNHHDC
How it was run: as §1

ELF4 = ELF4 (Homo sapiens, UniProt Q99607 1-663); details: protein: recombinant; tags: N-terminal GST; dsDNA, one strand shown
ELF4, sequence (Q99607 whole entry): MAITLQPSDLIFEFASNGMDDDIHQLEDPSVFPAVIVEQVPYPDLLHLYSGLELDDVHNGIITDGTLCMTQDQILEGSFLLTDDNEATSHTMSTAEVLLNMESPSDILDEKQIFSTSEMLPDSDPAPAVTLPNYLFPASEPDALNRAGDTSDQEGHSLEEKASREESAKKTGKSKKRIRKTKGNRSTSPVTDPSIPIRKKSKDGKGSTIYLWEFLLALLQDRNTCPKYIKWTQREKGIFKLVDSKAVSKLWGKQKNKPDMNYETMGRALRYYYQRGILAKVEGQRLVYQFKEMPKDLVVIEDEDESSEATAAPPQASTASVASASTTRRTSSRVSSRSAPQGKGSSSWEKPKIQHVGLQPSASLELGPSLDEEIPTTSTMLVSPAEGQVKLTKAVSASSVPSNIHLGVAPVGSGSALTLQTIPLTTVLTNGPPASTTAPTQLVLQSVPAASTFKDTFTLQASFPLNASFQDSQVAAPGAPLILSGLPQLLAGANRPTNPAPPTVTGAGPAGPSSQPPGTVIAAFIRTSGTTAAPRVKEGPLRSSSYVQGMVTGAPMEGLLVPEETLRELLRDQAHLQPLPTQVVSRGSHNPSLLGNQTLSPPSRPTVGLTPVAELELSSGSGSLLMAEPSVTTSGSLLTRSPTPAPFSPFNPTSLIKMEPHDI
How it was run: as §1

ELK4 = molecular target: T3, ELK4 (Homo sapiens, UniProt P28324-2 1-405); details: protein: recombinant; tags: N-terminal GST; dsDNA, one strand shown
T3 sequence: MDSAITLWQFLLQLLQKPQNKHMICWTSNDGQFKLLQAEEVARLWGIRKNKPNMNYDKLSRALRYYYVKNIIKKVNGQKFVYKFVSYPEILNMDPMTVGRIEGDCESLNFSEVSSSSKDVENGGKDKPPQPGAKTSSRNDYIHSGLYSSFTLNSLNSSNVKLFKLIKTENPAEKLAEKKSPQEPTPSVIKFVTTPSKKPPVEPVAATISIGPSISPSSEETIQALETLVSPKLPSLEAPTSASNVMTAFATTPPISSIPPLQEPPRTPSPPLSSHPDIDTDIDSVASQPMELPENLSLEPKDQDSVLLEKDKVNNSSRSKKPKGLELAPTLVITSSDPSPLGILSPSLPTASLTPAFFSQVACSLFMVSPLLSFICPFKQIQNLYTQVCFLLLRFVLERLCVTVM
How it was run: as §1

ETV2 = molecular target: T4, ETV2 (Homo sapiens, UniProt O00321 1-342); details: protein: recombinant; tags: N-terminal GST; dsDNA, one strand shown
T4 sequence: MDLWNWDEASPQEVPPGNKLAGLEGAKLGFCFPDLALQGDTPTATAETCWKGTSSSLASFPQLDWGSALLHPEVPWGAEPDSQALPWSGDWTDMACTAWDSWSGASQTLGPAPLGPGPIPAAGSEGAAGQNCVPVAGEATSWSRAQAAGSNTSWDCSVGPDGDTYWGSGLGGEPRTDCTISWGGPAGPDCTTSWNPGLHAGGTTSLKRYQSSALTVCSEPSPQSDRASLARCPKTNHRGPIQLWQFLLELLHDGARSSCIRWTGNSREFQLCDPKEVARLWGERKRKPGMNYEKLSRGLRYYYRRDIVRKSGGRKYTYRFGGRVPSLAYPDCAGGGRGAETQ
How it was run: as §1

ELF3 = molecular target: T5, ELF3 (Homo sapiens, UniProt P78545 1-371); details: protein: recombinant; tags: N-terminal GST; dsDNA, one strand shown
T5 sequence: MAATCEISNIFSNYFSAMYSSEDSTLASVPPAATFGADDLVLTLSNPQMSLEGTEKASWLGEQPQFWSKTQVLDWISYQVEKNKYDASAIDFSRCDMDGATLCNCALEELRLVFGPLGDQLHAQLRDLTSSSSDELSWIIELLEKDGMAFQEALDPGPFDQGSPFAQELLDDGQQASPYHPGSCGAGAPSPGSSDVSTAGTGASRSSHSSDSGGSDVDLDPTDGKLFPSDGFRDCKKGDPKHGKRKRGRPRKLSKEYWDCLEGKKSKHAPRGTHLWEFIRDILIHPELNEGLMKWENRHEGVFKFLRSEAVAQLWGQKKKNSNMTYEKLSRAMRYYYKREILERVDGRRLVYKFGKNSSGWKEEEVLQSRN
How it was run: as §1

CRX = CRX (Homo sapiens, UniProt O43186 1-299); details: protein: recombinant; tags: N-terminal GST; dsDNA, one strand shown
CRX, sequence (O43186 whole entry): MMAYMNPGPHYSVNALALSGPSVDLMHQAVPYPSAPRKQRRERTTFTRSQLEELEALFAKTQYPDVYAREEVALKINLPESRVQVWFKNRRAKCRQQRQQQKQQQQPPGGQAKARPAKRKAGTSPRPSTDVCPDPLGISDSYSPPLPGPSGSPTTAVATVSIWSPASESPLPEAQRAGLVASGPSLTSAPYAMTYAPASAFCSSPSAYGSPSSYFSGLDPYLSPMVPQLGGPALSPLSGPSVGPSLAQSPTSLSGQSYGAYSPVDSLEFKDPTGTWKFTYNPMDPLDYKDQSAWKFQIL
How it was run: as §1

Question: What does the source list for TGTCTA?
Answer: binding signal (FEV): 1.14 fold enrichment (6-mer frequency, TF over GST control); binding signal (ETV5): 1.24 fold enrichment (6-mer frequency, TF over GST control); binding signal (HSF1): 1.15 fold enrichment (6-mer frequency, TF over GST control); binding signal (SPIC): 1.35 fold enrichment (6-mer frequency, TF over GST control); binding signal (ELF4): 1.2 fold enrichment (6-mer frequency, TF over GST control); binding signal (ELK4): 1.06 fold enrichment (6-mer frequency, TF over GST control); binding signal (ETV2): 1.34 fold enrichment (6-mer frequency, TF over GST control); binding signal (ELF3): 1.06 fold enrichment (6-mer frequency, TF over GST control); binding signal (CRX): 1.05 fold enrichment (6-mer frequency, TF over GST control)

Reference: article PMC7862700, “An all-to-all approach to the identification of sequence-specific readers for epigenetic DNA modifications on cytosine”
